Bioassay records: PubChem BioAssay, National Center for Advancing Translational Sciences (NCATS)
BAZ2B block – inhibitors of human BAZ2B bromodomain | Potency, µM (highest dose often 114 µM), hits mostly inhibitors | 360,000 compounds, 4.4% hits | Q9UIF8 | AlphaScreen BAZ2B-H3K14Ac peptide displacement; further: nearly all actives have a fitted effect of over 60% in size
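BAZ2B (50 nM) with biotin-H3(5-23)K14Ac peptide (50 nM) in PBS pH 7.4, 0.01% Tween-20, preformed 30 min, then compound 30 min at room temperature; top concentration 110uM. AlphaScreen streptavidin donor/nickel chelate acceptor beads (10 ug/mL final), 20 min dark, signal read.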
PI5P4K alpha inh – PI5P4K alpha (human) kinase inhibition. P48426. PI5P4Kalpha enzyme, ADP-Glo luminescence, 60 min; active compounds read low. max response, %. 330,000 compounds, 1.2% hits; active means max response of -50% or lower; inconclusive means between -30% and -50%; inactive means -30% or higher; further: value at the top dose of about 77 µM
Target sequence (P48426 whole entry, looked up): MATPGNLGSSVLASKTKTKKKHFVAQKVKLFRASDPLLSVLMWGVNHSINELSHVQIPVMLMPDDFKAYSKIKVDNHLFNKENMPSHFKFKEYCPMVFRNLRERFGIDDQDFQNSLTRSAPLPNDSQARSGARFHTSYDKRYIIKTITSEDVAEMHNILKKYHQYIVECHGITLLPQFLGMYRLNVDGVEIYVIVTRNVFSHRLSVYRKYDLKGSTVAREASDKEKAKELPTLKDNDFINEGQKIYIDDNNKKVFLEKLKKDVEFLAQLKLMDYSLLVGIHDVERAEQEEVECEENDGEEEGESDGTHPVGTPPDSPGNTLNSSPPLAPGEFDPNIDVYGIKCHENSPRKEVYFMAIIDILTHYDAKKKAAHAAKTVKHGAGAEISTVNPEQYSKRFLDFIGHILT
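Human PI5P4Kalpha with substrate in 0.038 M HEPES pH 7.4, 0.28 mM EGTA, 0.1% CHAPS, 5% DMSO; reaction started with 5 microM ATP (final), 60 min at room temperature. ADP formed read by ADP-Glo luminescence.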
G9a block – inhibitors of human histone lysine methyltransferase G9a | Q96KQ7 | G9a H3K9 monomethylation, AlphaScreen, 2 h | Potency, µM (series often up to 102 µM), actives largely listed as inhibitors | 350,000 compounds, 8.8% hits | AID 504332; further: nearly all actives have a fitted effect of over 75% in size
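Quantitative HTS format: methyltransferase activity on a biotin-tagged H3K9 peptide is measured by AlphaScreen, using a rabbit anti-monomethyl-H3K9 antibody with streptavidin donor and anti-IgG acceptor beads. Final levels are 20 nM enzyme, 500 nM peptide, 20 uM SAM; 2 h RT.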
JMJD2A Tudor inh – inhibitors of human JMJD2A Tudor domain; Potency, µM (series often up to 114 µM), usual class: inhibitors; AlphaScreen JMJD2A-Tudor / H3K4me3 peptide binding; 390,000 compounds, 4.4% hits; further: nearly all actives have a fitted effect of over 50% in size
PLK1 PBD block – PLK1 (human) polo-box domain binding inhibition; Potency, µM, most hits filed as inhibitors; P53350; AID 720504; 360,000 compounds, 2.8% hits; Plk1 PBD binding of FITC phosphopeptide, fluorescence polarization; further: series mostly up to about 57 µM; nearly all actives have a fitted effect of over 65% in size
HP1b chromo inh – blocks HP1-beta chromodomain binding to methylated histone tails | AlphaScreen HP1-beta / biotin-H3K9me3 peptide binding | Potency, µM (titrated, usually from 114 µM), usual class: inhibitors | AID 540317 | P83916 | 390,000 compounds, 0.56% hits; further: nearly all actives have a fitted effect of over 70% in size
Target sequence (P83916 whole entry, looked up): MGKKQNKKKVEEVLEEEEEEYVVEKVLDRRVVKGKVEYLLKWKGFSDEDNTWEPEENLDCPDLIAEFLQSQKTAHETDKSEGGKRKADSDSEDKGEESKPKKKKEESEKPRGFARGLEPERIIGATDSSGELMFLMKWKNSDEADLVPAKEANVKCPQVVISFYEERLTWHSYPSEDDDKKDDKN
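HP1-beta protein (50 nM final) preincubated 30 min at room temperature with biotinylated H3(1-18)K9me3 peptide (50 nM) in PBS pH 7.4, 0.01% Tween-20, then compound added for 30 min. AlphaScreen streptavidin donor/nickel chelate acceptor beads (10 ug/mL final), 30 min dark, luminescence read.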
Of the large screens only hits and unclear results are named; the others gave an inactive call. In the library only some 12% were active in any assay of this set; here they are far more common. Unless noted, the call rests on the fitted dose curve; in most records, active means well fitted curve in the direction sought with a large enough effect; inconclusive means small, poorly fitted or top-dose-only effect, or another doubt; inactive means no such curve, though single readings can be large; an effect the other way counts as inactive or inconclusive.

CC/C(=N\Nc1ccnc2cc(Cl)ccc12)c1ccc(O)cc1	BAZ2B block inconclusive, G9a block 28µM, JMJD2A Tudor inh inconclusive
CN(C)c1ccc(/C=C/c2cc[n+](C)cc2)cc1	BAZ2B block inconclusive, G9a block 10µM
Cn1cc(Br)c(C(=O)Nc2sc3c(c2C#N)CCC3)n1	G9a block 35µM, PLK1 PBD block inconclusive
COc1ccc(C2=CC(=O)OC3(CCCC3)O2)cc1	BAZ2B block inconclusive, G9a block 44.7µM
Cc1ccc(-c2nc3scc(CCNS(=O)(=O)c4ccc(Oc5ccccc5)cc4)n3n2)cc1	none (no result: PI5P4K alpha inh, PLK1 PBD block)
CCOC(=O)c1c(NC(=O)CSc2nnnn2-c2ccc(OC)cc2)sc(C)c1C	G9a block inconclusive, JMJD2A Tudor inh 50µM, PLK1 PBD block 2.1µM, HP1b chromo inh inconclusive (no result: PI5P4K alpha inh)
Fc1ccccc1/C=N/N1CCN(Cc2ccccc2Cl)CC1	BAZ2B block 50µM, JMJD2A Tudor inh 50µM
COc1ccc(CNC(=O)c2c(Nc3ccc(OC)cc3OC)sc(C(=O)c3ccc(Cl)cc3)c2N)cc1	BAZ2B block inconclusive, JMJD2A Tudor inh inconclusive (no result: PI5P4K alpha inh, PLK1 PBD block)
COc1ccccc1NC(=O)C1=C(C)NC2=C(C(=O)CC(c3ccc(OC)c(OC)c3)C2)C1c1coc2ccccc2c1=O (stereo not given)	G9a block 44.7µM
C#CCOCCOCCOCCNc1nc(N2CCN(C(=O)[C@H](CCC(=O)O)n3cc([C@@H](N)CC(N)=O)nn3)CC2)nc(N2CCN(C(=O)[C@H](CCC(=O)O)n3cc([C@@H](N)CC(N)=O)nn3)CC2)n1	JMJD2A Tudor inh 20µM (no result: BAZ2B block, G9a block)
O=C(Nc1nc2ccccc2s1)C1CCN(S(=O)(=O)c2cc([N+](=O)[O-])ccc2Cl)CC1	BAZ2B block 28µM, PI5P4K alpha inh inconclusive, G9a block inconclusive, JMJD2A Tudor inh inconclusive
Cc1ccc(S(=O)(=O)N2[C@@H](c3ccc(Cl)cc3)C(C(=O)O)=C[C@H]2CC2CCCC2)cc1	PLK1 PBD block 19µM (no result: BAZ2B block, G9a block)
COc1cc(NCCCC(C)N)c2ncccc2c1 (stereo not given)	BAZ2B block 31.6µM, G9a block inconclusive, JMJD2A Tudor inh 22.4µM
CCOc1ccccc1NC(=O)CCNS(=O)(=O)c1cccc2nonc12	none
O=C(Nc1cccc(C(F)(F)F)c1)c1cc(CN2CCOCC2)on1	none (no result: PI5P4K alpha inh, PLK1 PBD block)
Cc1ccc(N2CCN(C(=O)c3cnn(-c4ccc(F)cc4F)c3C3CCN(C(=O)OC(C)(C)C)CC3)CC2)c(C)c1	none (no result: PI5P4K alpha inh, PLK1 PBD block)
Cc1nnc(N2C(=O)c3oc4ccccc4c(=O)c3C2c2ccco2)s1 (stereo not given)	G9a block 20µM
N#CC(C#N)=NNc1ccc2cn[nH]c2c1	PI5P4K alpha inh -63.6 (no result: BAZ2B block, G9a block, JMJD2A Tudor inh, HP1b chromo inh)
Cc1c(C(=O)N2CCN(C)CC2)oc2ccc(Br)cc12	none (no result: G9a block)
CC(C)NC(=O)c1ccc2c(=O)n(CC3CCCO3)c(=S)[nH]c2c1 (stereo not given)	JMJD2A Tudor inh inconclusive
COc1ccc(C(=O)N2CCCC(CNC(=O)c3ccccc3Cl)C2)o1 (stereo not given)	none
COc1ccc(CCNC(=O)C(C(=O)c2ccccc2)n2cc(Cl)ccc2=O)cc1OC (stereo not given)	G9a block 50µM
Cc1nn(C)c(C)c1N1C(=O)c2cccc3c(N)ccc(c23)C1=O	PLK1 PBD block 2.7µM
O=C(N/N=C/c1ccc([N+](=O)[O-])cc1)c1cccc(N2CCCC2=O)c1	BAZ2B block 79.4µM, G9a block inconclusive
COC(=O)[C@]12CCCCC=C1N(Cc1cccc3ccccc13)C(=O)[C@H](CC(=O)NCc1ccc(OC)c(OC)c1)C2	none (no result: BAZ2B block, G9a block, JMJD2A Tudor inh, HP1b chromo inh)
Cc1cc(O)c(C(c2ccc(F)cc2)N2CCCCC2)c(=O)n1Cc1ccco1 (stereo not given)	G9a block inconclusive (no result: PI5P4K alpha inh, PLK1 PBD block)
CS(=O)(=O)N1CCC2(CC1)CN(c1ccc(-c3ccccc3)cc1)C2	none (no result: BAZ2B block, PI5P4K alpha inh, JMJD2A Tudor inh, PLK1 PBD block, HP1b chromo inh)
COc1ccc(/C=N/Nc2ncc(Br)cn2)c(OC)c1	PI5P4K alpha inh inconclusive, JMJD2A Tudor inh 50µM, PLK1 PBD block inconclusive
CCc1nc2nc(C)c(NS(=O)(=O)c3ccc(Br)s3)c(=O)n2[nH]1	G9a block 50µM, JMJD2A Tudor inh inconclusive
COc1ccc(S(=O)(=O)N2CCCCCC2)cc1NC(=O)CCCOc1ccccc1	none
Cc1oc(-c2ccccc2)[n+]([O-])c1C	none (no result: G9a block)
CCOC(=O)C1=C(C)N=C2SC(C(=O)OC)=CC(=O)N2C1c1ccc(F)cc1 (stereo not given)	BAZ2B block inconclusive, G9a block inconclusive, JMJD2A Tudor inh 25µM, HP1b chromo inh inconclusive (no result: PI5P4K alpha inh)
Clc1ccc(CNc2nc(CN3CCOCC3)nc3scc(-c4ccccc4)c23)cc1	BAZ2B block 50µM, G9a block inconclusive, JMJD2A Tudor inh inconclusive
Cn1cccc1Cc1nnc(SCC(=O)NCC2CCCO2)n1CCc1ccccc1 (stereo not given)	none (no result: PI5P4K alpha inh)
COc1ccc(/C=C/C(=O)c2cc(F)ccc2OC(=O)c2ccc(OC)c(OC)c2)cc1OC	BAZ2B block inconclusive, G9a block 56µM
Nc1n[nH]c(C2CCCCC2)n1	none
CC(NC(=O)CN(C)Cc1nc2ccccc2c(=O)[nH]1)c1ccccc1 (stereo not given)	none
O=C(Nc1nnc(C2=COCCO2)o1)c1ccc(S(=O)(=O)N2CCCCC2)cc1	G9a block inconclusive, JMJD2A Tudor inh 79.4µM (no result: BAZ2B block)
COc1ccc(/C=C2\SC(=S)NC2=O)cc1OS(=O)(=O)c1ccc(NC(C)=O)cc1	PI5P4K alpha inh -88, G9a block inconclusive, PLK1 PBD block inconclusive
NS(=O)(=O)OCC(Cc1ccccc1)N1C(=O)c2ccccc2C1=O (stereo not given)	none
CCCCn1c(N)c(N(CCC(C)C)C(=O)c2ccc([N+](=O)[O-])s2)c(=O)[nH]c1=O	G9a block 79µM
C[C@H](O)[C@@H]1C(=O)N2CCc3ccc(N4CCOCC4)cc3[C@@H]2C[C@@H]1N(C)C(=O)Nc1ccccc1	none (no result: BAZ2B block, G9a block)
Cc1ccn2c(=O)c(C(=O)O)cnc2c1	BAZ2B block inconclusive
Cc1ccc(C(=O)CSc2nnc(-c3cccnc3)n2N)cc1	G9a block 32µM, JMJD2A Tudor inh 50µM (no result: PI5P4K alpha inh)
CCn1cnc2cc(NCc3ccc(N(C)C)cc3)ccc21	BAZ2B block 10µM, G9a block 11.2µM, JMJD2A Tudor inh 10µM, HP1b chromo inh 31.6µM
COc1ccc(NC(=O)c2oc3ccc(S(=O)(=O)N(C)C4CCCCC4)cc3c2C)cc1Cl	none (no result: PI5P4K alpha inh, PLK1 PBD block)
CCOc1ccc(OCCOc2cccc(C(F)(F)F)c2)cc1	none
COc1ccc(C(=O)CN2CCN(c3ccc(Cl)cc3)CC2)cc1OC	G9a block 22.4µM
O=C(NCCCCO)c1c(-c2ccccc2)oc2c1C(OCCCCCO)CCC2 (stereo not given)	none (no result: BAZ2B block, G9a block, JMJD2A Tudor inh, HP1b chromo inh)
O=C(O)CC1Cc2ccccc2C1C(=O)O (stereo not given)	none (no result: BAZ2B block, G9a block)
CCOC(=O)N1CCN(Cc2nc3cc(NC(=O)c4ccc([N+](=O)[O-])cc4)ccc3n2C(C)C)CC1	none (no result: PI5P4K alpha inh, PLK1 PBD block)
